Source: PubChem BioAssay
This is a sample that favours compounds with a hit; in the whole collection about 7.5% have one here.
Rab9 promoter act: Rab9 promoter activation; AID 485297; Potency, µM (series often up to 9.22 µM), for inactives: top-dose activation, negative = inhibition, usual class: activators; Huh7 Rab9 promoter-luciferase reporter, luminescence, 24 h; 320,000 tested, 2.8% active; further: % of control where 0% means no effect; nearly all actives have a fitted effect of over 60% in size
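Rab9 promoter-driven luciferase in stably transfected Huh7 cells; 1500 cells/well rested 2 h, exposed to compound in DMSO for 24 h at 37 °C, 5% CO2. Luminescence read 10 min after adding luciferase reagent at ambient temperature.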
ELG1 genotox: genotoxicity induction in ELG1-luciferase HEK293T cells | Potency, µM (titrated, usually from 46 µM), for the others: at the highest dose activity change, positive = activation, usual class: activators | 330,000 tested, 1.3% active | HEK293T ELG1-luciferase reporter, luminescence, 16 h | AID 504466; further: % of control where 0% means no effect; nearly all actives have a fitted effect of over 60% in size
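Luminescence read-out: rising ELG1-luciferase signal, reflecting elevated ELG1 protein under genetic stress, flags genotoxic compounds. Cells were treated for 16 hr at 37 °C before ONE-Glo detection.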
NPC1 promoter act: NPC1 promoter activation; AID 485313; Potency, µM (top dose mostly 9.22 µM), for the others: at the highest dose activation, most hits filed as activators; 320,000 tested, 2.4% active; Huh7 NPC1 promoter luciferase reporter, 24 h; further: % of control where 0% means no effect; nearly all actives have a fitted effect of over 60% in size
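Stably transfected Huh7 (NPC1 promoter→luciferase), 1500 cells/well in Opti-MEM + 10% FBS, 2 h settle, then compound 24 h at 37 °C. Luminescence after 10 min with Amplite reagent.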
SMN2 splice up: increases expression of the SMN2 splice variant. HEK293 SMN2-luciferase splicing reporter, luminescence, 30-36 h. Potency, µM (series often up to 46.1 µM), for inactives: top-dose activity change, positive = activation, usual class: activators. 210,000 tested, 2.8% active. AID 1458; further: % of control where 0% means no effect; nearly all actives have a fitted effect of over 55% in size
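HEK293 cells carry an SMN2 […]–luciferase reporter in which exon 7 inclusion puts luciferase in frame. Cells were plated 10-12 h before compound addition, then incubated 30-36 h at 37C. ONE-Glo luminescence was read; sodium butyrate at 4.5 mM final served as control.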
FLuc modulator: inhibits or activates purified firefly luciferase, miR-21 counter-screen; purified FLuc, Km substrates, luminescence inhibition; Potency, µM (series often up to 57.5 µM), for inactives: top-dose activity change, negative = inhibition, usual class: inhibitors; 360,000 tested, 6.9% active;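 further: plate controls were vehicle for no effect and reference inhibitor for full effect; nearly all actives have a fitted effect of over 55% in size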
Target sequence (P08659 whole entry, looked up): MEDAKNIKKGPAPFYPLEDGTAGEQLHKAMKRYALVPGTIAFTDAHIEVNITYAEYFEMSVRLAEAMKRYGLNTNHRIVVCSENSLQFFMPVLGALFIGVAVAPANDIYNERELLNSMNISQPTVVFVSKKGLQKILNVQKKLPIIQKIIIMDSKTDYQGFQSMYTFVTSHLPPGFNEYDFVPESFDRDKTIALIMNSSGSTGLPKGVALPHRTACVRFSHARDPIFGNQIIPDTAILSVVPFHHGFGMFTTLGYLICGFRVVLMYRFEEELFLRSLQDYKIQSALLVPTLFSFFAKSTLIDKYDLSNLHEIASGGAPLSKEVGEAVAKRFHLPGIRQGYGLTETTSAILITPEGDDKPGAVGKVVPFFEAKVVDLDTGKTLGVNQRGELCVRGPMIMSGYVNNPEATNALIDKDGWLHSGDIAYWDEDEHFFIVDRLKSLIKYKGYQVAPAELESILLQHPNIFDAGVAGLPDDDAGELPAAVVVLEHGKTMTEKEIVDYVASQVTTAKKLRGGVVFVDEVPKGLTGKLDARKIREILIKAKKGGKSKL
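Purified P. pyralis luciferase, 10 nM final, with Km-level 10 uM D-luciferin and 10 uM ATP in 50 mM Tris acetate pH 7.5, 10 mM Mg acetate, 0.01% Tween-20, 0.05% BSA; 6-point qHTS titration about 60 µM downward; luminescence read.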
Numbers without * were called inactive; ? = inconclusive; · = not tested or not shown; [ ] = remark or other dose. The call rests on the fitted dose curve; in most records, active means well fitted curve in the direction sought with a large enough effect; inconclusive means small, poorly fitted or top-dose-only effect, or another doubt; inactive means no such curve, though single readings can be large; an effect the other way counts as inactive or inconclusive. Potency means the concentration at half of the fitted maximal effect.

SMILES	Rab9 promoter act	ELG1 genotox	NPC1 promoter act	SMN2 splice up	FLuc modulator
COc1n[nH]c(C(=O)NCc2ccccc2)c1[N+](=O)[O-]	0%	0%	-1%	6%	?
O=C(O)CCc1nc(-c2cccs2)no1	-1%	-1%	-6%	-6%	2%
COc1ccc(OC)c(NC(=O)c2ccc(CSc3nnc(C)s3)cc2)c1	-1%	-4%	-2%	-11%	?
O=C(Nc1ccc(-c2nc3ccccc3s2)c(O)c1)C1=COCCO1	0.71µM*	16µM*	0.5µM*	2.2µM*	0.48µM*
O=C1CCCN2N=C(SCC(=O)Nc3cccc(F)c3)SC2=N1	-2%	0%	-3%	·	3%
Cc1ccc(-c2nn(-c3ccccc3)cc2C(=O)Nc2ccc(C(=O)O)cc2)cc1	?	13%	27%	18µM*	1.1µM*
Cc1cc(=O)oc2cc(NC(=O)c3ccc(OC(F)F)cc3)ccc12	?	4.5µM*	?	·	-14%
Cc1cc(O)c(/C=N/Nc2ccc(F)cc2)c(=O)o1	-5%	8%	3%	-36%	13µM*
CC(C)(C)C(=O)Nc1ccc2oc(-c3cc(F)c(F)cc3Cl)nc2c1	4.5µM*	5.2µM*	?	25%	2.7µM*
CS(=O)(=O)N1CCc2cc(S(=O)(=O)N3CCN(Cc4ccc5c(c4)OCO5)CC3)ccc21	-8%	-3%	0%	-56%	1%
COc1cc(SC)ccc1C(=O)Nc1ccc(Br)cn1	0.28µM*	?	0.32µM*	·	0.076µM*
COC(=O)c1ccc(CSc2nc3sc(C(=O)O)c(C)c3c(=O)[nH]2)cc1	0%	1%	0%	-8%	?
CSC(=NC#N)N1CCN(C(c2ccccc2)c2ccccc2)CC1	-1%	-5%	-2%	·	1%
Cc1ccc(NC2c3ncccc3C(=O)N2c2ccccc2C)cc1C (configuration not stated)	-4%	1%	5%	-3%	24µM*
Cc1ccc(NC(=O)c2c(O)c3ccccc3n(C)c2=O)nc1	12%	15%	3.5µM*	?	?
Cc1cc2ccccc2n1CCNC(=O)C1CCCCC1	2%	23µM*	-2%	-56%	0%
COc1ccc(C(=O)C2CCCN(C(=O)c3cc(C4CC4)[nH]n3)C2)c(C)c1 (configuration not stated)	-3%	0%	-3%	·	-1%
CC(=O)Nc1ccc(NC(=O)CSc2nnc(NC(=O)c3cccc(F)c3)s2)cc1	3.2µM*	?	?	·	0.67µM*
COc1ccccc1-c1noc(-c2cccs2)n1	2.2µM*	?	1.6µM*	11µM*	7.6µM*
CN(C)c1ccc(/C=N/NC(=O)COc2ccccc2)cc1	20%	7%	9%	15%	19µM*
CCOC(=O)Cc1csc(NC(=S)NC(=O)c2ccc(F)cc2)n1	5%	-1%	-2%	-7%	?
CCc1nc(SCC(=O)Nc2ccc(N(C)C)cc2)n[nH]1	29%	1%	17%	·	-5%
Cc1oc(C(C)(C)C)cc1C(=O)Nc1ccc(C(=O)O)cc1	?	17%	?	?	17µM*
CCOc1cccc(C(=O)Nc2ccc3ccccc3c2)c1	0.56µM*	0.46µM*	2.2µM*	·	0.48µM*
COc1ccc(OCC(=O)Nc2ccc(-c3nc4cc(C)c(C)cc4o3)cc2)cc1	·	·	·	0.56µM*	·
SMILES	Rab9 promoter act	ELG1 genotox	NPC1 promoter act	SMN2 splice up	FLuc modulator
CC1Cc2ccccc2N1C(=O)Cn1cnc2ccccc21 (configuration not stated)	-8%	-5%	-9%	-35%	0%
c1ccc(-c2ccccc2-c2nc(-c3ccncc3)no2)cc1	0%	-2%	-3%	3.2µM*	-2%
CC(C)(C)NC(=O)c1cccc(NC(=O)c2ccco2)c1	3%	-1%	-3%	3%	?
O=C(CSc1nnc(NC(=O)Nc2ccccc2)s1)Nc1cccc(F)c1	·	·	·	·	1.5µM*
CCOC(=O)c1ccc(NC(=O)CSc2ccc(-c3ccccn3)nn2)cc1	-2%	?	-2%	·	11µM*
CN(C)C(=O)c1ccc(NC(=O)COC(=O)C2=COCCO2)cc1	-5%	-2%	1%	·	-1%
Cc1noc(NS(=O)(=O)c2ccc(N/C=C/C(=O)c3ccncc3)cc2)c1C	-9%	3%	1%	3%	-2%
CCOC(=O)Cc1csc(NC(=O)/C=C/c2ccc(Cl)cc2)n1	-8%	-7%	-6%	·	2.4µM*
CC1=C(C(=O)Nc2ccccc2F)C(c2ccsc2)C2=C(CC(C)(C)CC2=O)N1 (configuration not stated)	-3%	1%	-5%	-4%	0%
Cc1cc(C)nc(NC(=O)c2cc(-c3ccc(C)s3)nc3ccccc23)c1	-4%	-13%	-4%	-26%	?
COc1ccccc1C(=O)Nc1ccc2c(c1)CCCN2C(=O)c1cccs1	15%	-7%	0%	·	17µM*
CC(=O)Cc1nsc(NC(=O)c2ccc(-c3ccc(Cl)c(Cl)c3)o2)n1	-2%	-3%	-1%	3%	11µM*
Cc1ccc(C2=NN=C(NC(=O)C(F)(F)F)SC2)cc1	0.79µM*	?	1.4µM*	·	17µM*
Cc1ccc(C2C(=O)N(C3CCCCCC3)CC(=O)N2C(C)C)cc1 (configuration not stated)	·	·	·	·	4%
CC(=O)N1c2ccc(Cl)cc2C2OCCC2C1c1ccco1 (configuration not stated)	1%	-1%	1%	·	-1%
Cc1cccc(-n2ncc3c2CCCC3NC(=O)C2(C(N)=O)CC2)c1C (configuration not stated)	-20%	0%	-32%	·	-2%
COc1cc(Cl)ccc1OCc1cc(C(=O)N2CCCC(OC)C2)no1 (configuration not stated)	1.8µM*	5.8µM*	2µM*	·	5.4µM*
CCc1nc2ccc(C(=O)NCc3cccc(Br)c3)cc2nc1CC	·	·	·	·	-1%
CN(C)c1ccc(N=Nc2ccc(S(=O)(=O)O)cc2)c2ccccc12	2%	-8%	-1%	6%	17µM*
O=C(/C=C/c1cccc(O)c1)c1ccc(N2CCOCC2)cc1	?	12%	?	·	1.2µM*
O=C(NNC(=S)Nc1cccc2ccccc12)c1cccc(Br)c1	-3%	-7%	2%	-30%	-5%
CCOc1ccccc1NC(=O)CCS(=O)(=O)c1cccc2nonc12	2%	-2%	1%	22%	4%[2.3 µM]
O=C(NCCCN1CCCC1=O)c1cc2c(s1)CCCCC2	?	?	29%	·	17µM*
COc1ccc(-n2nc(C(=O)NCC(=O)N3CCN(c4ccccn4)CC3)c3ccccc3c2=O)cc1OC	18%	-4%	-4%	-1%	4.8µM*
CCn1cnc2sc(C(=O)Oc3cccc(C)c3)c(C)c2c1=O	?	18µM*	?	-14%	?
COCC(C)NC(=O)c1noc2c1CCc1cc(OC)ccc1-2 (configuration not stated)	2.5µM*	?	3.2µM*	10µM*	13µM*
CC(C)(C)C(=O)Nc1ccc(NC(=O)C(C)(C)C)cc1	24%	7%	11%	·	-10%
CCn1ncc(/C=C2/SC(=S)NC2=O)c1C	2%	-1%	1%	13%	15µM*
Cc1ccn2c(Nc3ccccc3C)c(-c3ccc(N4CCOCC4)cc3)nc2c1	·	·	·	-43%	-1%
